The values below come from PubChem BioAssay (NCATS).

The structures appear in SMILES notation. Records with an inconclusive call do not appear. Calls of active or inactive are those of the source. The call rests on the fitted dose curve; in most records, active means well fitted inhibition curve with a large enough effect; inconclusive means small, poorly fitted or top-dose-only effect; inactive means flat fitted curve, though single readings scatter.

The subject of this experiment is CRL-7250. The experiment in a line: qHTS assay to identify novel small-molecules to repurpose for Merkel cell carcinoma treatment (AID 1296009). Further: nearly all actives have a fitted effect of over 60% in size. As to conditions: MCC and control cell lines, CellTiter-Glo viability, 72 h; series mostly up to 92 µM; activity change, negative = cytotoxicity: at the top concentration. Put shortly: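 Cells exposed to NPC (8-point) and MIPE (11-point) compound dilutions for 72 hr at 37 degree celsius; viability read by CellTiter-Glo luminescence, normalized to no-cell and DMSO in-plate controls.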
In general terms: In qHTS, concentration-response curves come from the screen itself.
As to `CCC(C)C(=O)OC[C@H]1O[C@H](O[C@H]2O[C@H](CO)[C@@H](O)[C@H](O)[C@H]2O)[C@H](O)[C@@H](O)[C@@H]1O` (stereo partly specified), the “outcome” value was “inactive [at 17.4 µM]”.

As to `CNc1cc2[nH]c(=O)n(-c3ccc(NC(=O)NS(=O)(=O)c4ccc(Cl)s4)cc3)c(=O)c2cc1F`, the call was inactive.

In the case of `C=C1C(O)CC2C(C(=O)O)=COC(O[C@@H]3O[C@H](COC(=O)c4ccc(O)cc4)[C@@H](O)[C@H](O)[C@H]3O)C12` (stereo partly specified), the “outcome” value was “inactive [at 17.4 µM]”.

In the case of `Cc1cccc(NC(=O)CN2CCC(c3ccccn3)CC2)c1`, the compound was called inactive.

Turning to `CC(C)/C=C1/NC(=O)C(C(C)C)n2c1nc1c(O)cccc1c2=O` (stereo unspecified), the compound was called inactive.

Regarding `COc1cc(C2CC(=O)Nc3c2cc(Br)c2ccccc32)cc(OC)c1OC` (stereo unspecified), the compound was classed as inactive.
